Our source for the remaining activity, outcome and AC50 values is PubChem BioAssay.

Molecules are shown by their SMILES. Inconclusive results are not listed. The source made the active and inactive calls. Unless noted, how the calls were made is not given here.

One test deals with Aerobactin synthetase IucA (Klebsiella pneumoniae). The test can be described thus: IucA aerobactin synthetase inhibitors, biochemical, Tocris library, absorbance (AID 1345561).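 Further: 100% = enzyme without compound and 0% = no enzyme.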 To be noted: purified IucA enzyme assay, absorbance (OD) read-out; active compounds read low;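 tested at 8 µM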.
Turning to `CCOCC(O)COc1ccc(NC(=O)CC[S+](C)C)cc1` (stereo not drawn), the remaining activity is 96.6% (inactive).

As for `Nc1ncn([C@H]2C[C@H](O)[C@@H](CO)O2)c(=O)n1`, the remaining activity is 97% (inactive).

Take `CC1=C(/C=C/C(C)=C/C=C/C(C)=C/C(=O)Nc2ccc(O)cc2)C(C)(C)CCC1`: the remaining activity was 97.3% (inactive).

Turning to `Nc1nc(Cl)nc2c1ncn2[C@@H]1O[C@H](CO)[C@@H](O)[C@@H]1F`, the remaining activity is 104% (inactive).

Tested on in another test: not listed separately
The test can be described thus: growth inhibition of DIPG glioma cells, dose response, cell-based, SU-DIPG-XVII, MIPE5.0, CellTiter-Glo, qHTS (AID 1347060; cut-off not given, nearly all actives have AC50 up to about 26 µM;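 on AC50: cells exposed to compound for 48 hours before viability readout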). The following applies: SU-DIPG-XVII viability, CellTiter-Glo ATP luminescence. Background: In ATP-based viability assays light output follows the ATP content of the culture.
For `CCOCC(O)COc1ccc(NC(=O)CC[S+](C)C)cc1` (stereo not drawn), the result was inactive.

With `Nc1ncn([C@H]2C[C@H](O)[C@@H](CO)O2)c(=O)n1`, the compound was called inactive.

As to `CC1=C(/C=C/C(C)=C/C=C/C(C)=C/C(=O)Nc2ccc(O)cc2)C(C)(C)CCC1`, the AC50 was 20.9 µM (active).

For the compound `Nc1nc(Cl)nc2c1ncn2[C@@H]1O[C@H](CO)[C@@H](O)[C@@H]1F`, the AC50 was 0.332 µM (active).

The remaining activity is the signal under treatment as a percentage of the control signal. One may read the AC50 as the concentration at which the activity in the assay is half-maximal.
